The chains are these.
B1: Caulobacter ParB omega fusion; a variant is named by its letters at X, in order, B8GW30 (parent)
chain: MESVVVGEPGMSEGRRGLGRGLSALLGEVDAAPAQAPGEQLGGSREAPIEILQRNPDQPRRTFREEDLEDLSNSIREKGVLQPILVRPSPDTAGEYQIVAGERAWRAAQRAGLKTVPIMVRELDDLAVLEIGIIENVQRADLNVLEEALSYKVLMEKFERTQENIAQTIGKSXSHVANXMRLLXLPDEVQSYLVSGELTAXHARAIAAAADPVALAKQIIEGGLSVRETEALARKAPNLSAGKSKGGRPPRVKDTDTQALESDLSSVLGLDVSIDHRGSTGTLTITYATLEQLDDLCNRLTRGI

The full ranking holds about 81,000 sequences; the median of “one-hybrid fitness for binding parS DNA” is about -0.17, and the highest 2% start at about 0.51. For the sample, the highest values were picked, then their nearest neighbours and some sequences at random.

In the assay the parent is B1. The experiment in a line: one-hybrid fitness for binding parS DNA (scaled: cognate 1, non-cognate 0); higher = stronger binding. To be noted: with parS DNA site. The procedure, abridged: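 Caulobacter ParB libraries with four specificity codons randomised were screened by bacterial one-hybrid selection in the E. coli USO strain, using a HIS3 reporter whose site lies 19 bp from the promoter. Selection ran for 48 hours at 37°C on M9 lacking histidine, with 0.1 mM IPTG and 5 mM 3-AT. Plasmids were Illumina-sequenced before and after selection, three replicate libraries were pooled, and variants with under 10 reads were dropped. Fitness is the log change in each variant's read ratio to wild type, rescaled against the cognate and non-cognate sites.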
Turning to RVIQ, the “one-hybrid fitness for binding parS DNA” value was not above 0.2.

Take RVPM: the “one-hybrid fitness for binding parS DNA” value is not above 0.2.

RVIF: the “one-hybrid fitness for binding parS DNA” value is not above 0.2.

In the case of RVPT, the “one-hybrid fitness for binding parS DNA” value came to 0.529.

For RVIT, the “one-hybrid fitness for binding parS DNA” value amounted to 0.703.

For the variant RVPK, the “one-hybrid fitness for binding parS DNA” value is not above 0.2.

With CFTG, the “one-hybrid fitness for binding parS DNA” value is not above 0.2.

For TTVP, the “one-hybrid fitness for binding parS DNA” value is not above 0.2.

Take PCIV: the “one-hybrid fitness for binding parS DNA” value was not above 0.2.

In the case of RNSA, the “one-hybrid fitness for binding parS DNA” value was 0.495.

On to RNNA, for which the “one-hybrid fitness for binding parS DNA” value came out at 0.529.

Consider RNYA, for which the “one-hybrid fitness for binding parS DNA” value stood at 0.467.

With RNDA, the “one-hybrid fitness for binding parS DNA” value is 0.354.

With RNRA, the “one-hybrid fitness for binding parS DNA” value stood at 0.534.

Regarding RNVA, the “one-hybrid fitness for binding parS DNA” value was 0.312.

Take RNWA: the “one-hybrid fitness for binding parS DNA” value stood at 0.294.

As to RNKA, the “one-hybrid fitness for binding parS DNA” value came to 0.541.

For the variant RNQA, the “one-hybrid fitness for binding parS DNA” value amounted to 0.489.

Take CRFC: the “one-hybrid fitness for binding parS DNA” value is not above 0.2.

On to AKST, for which the “one-hybrid fitness for binding parS DNA” value is not above 0.2.

DDYL: the “one-hybrid fitness for binding parS DNA” value is not above 0.2.

Turning to DYFD, the “one-hybrid fitness for binding parS DNA” value is not above 0.2.

As for RYQR, the “one-hybrid fitness for binding parS DNA” value is not above 0.2.

As to QVQY, the “one-hybrid fitness for binding parS DNA” value is not above 0.2.

RMTI: the “one-hybrid fitness for binding parS DNA” value was not above 0.2.

Take KKRY: the “one-hybrid fitness for binding parS DNA” value is not above 0.2.

For IVRC, the “one-hybrid fitness for binding parS DNA” value was not above 0.2.

As to DLVM, the “one-hybrid fitness for binding parS DNA” value was not above 0.2.

As to RNDK, the “one-hybrid fitness for binding parS DNA” value was not above 0.2.

As for RNDG, the “one-hybrid fitness for binding parS DNA” value amounted to 0.679.

As to RNNG, the “one-hybrid fitness for binding parS DNA” value turned out to be 0.948.

As for RNNN, the “one-hybrid fitness for binding parS DNA” value was determined as 0.385.

For the variant RNDM, the “one-hybrid fitness for binding parS DNA” value is not above 0.2.

For RNNH, the “one-hybrid fitness for binding parS DNA” value was not above 0.2.

In the case of LLYC, the “one-hybrid fitness for binding parS DNA” value is not above 0.2.

On to DVVM, for which the “one-hybrid fitness for binding parS DNA” value is not above 0.2.

PAYG: the “one-hybrid fitness for binding parS DNA” value is not above 0.2.

In the case of PDSP, the “one-hybrid fitness for binding parS DNA” value was not above 0.2.

THIF: the “one-hybrid fitness for binding parS DNA” value was not above 0.2.

Take ESHS: the “one-hybrid fitness for binding parS DNA” value is not above 0.2.

As for VADN, the “one-hybrid fitness for binding parS DNA” value was not above 0.2.

On to RCHS, for which the “one-hybrid fitness for binding parS DNA” value turned out to be 0.953.

In the case of RFHP, the “one-hybrid fitness for binding parS DNA” value is not above 0.2.

As for RFHH, the “one-hybrid fitness for binding parS DNA” value is not above 0.2.

Take RMHS: the “one-hybrid fitness for binding parS DNA” value was 0.979.

Regarding RCHD, the “one-hybrid fitness for binding parS DNA” value was not above 0.2.

Take RFHS: the “one-hybrid fitness for binding parS DNA” value turned out to be 0.996.

For RKHS, the “one-hybrid fitness for binding parS DNA” value was determined as 0.832.

As for RMHD, the “one-hybrid fitness for binding parS DNA” value was not above 0.2.

On to RKHN, for which the “one-hybrid fitness for binding parS DNA” value was 0.375.

For the variant RMHN, the “one-hybrid fitness for binding parS DNA” value is 0.482.

Regarding RPHS, the “one-hybrid fitness for binding parS DNA” value was not above 0.2.

On to RKHD, for which the “one-hybrid fitness for binding parS DNA” value was not above 0.2.

In the case of SNSI, the “one-hybrid fitness for binding parS DNA” value is not above 0.2.

Take KYKR: the “one-hybrid fitness for binding parS DNA” value is not above 0.2.

WCAL: the “one-hybrid fitness for binding parS DNA” value was not above 0.2.

Regarding YGRT, the “one-hybrid fitness for binding parS DNA” value is not above 0.2.

As to RAHD, the “one-hybrid fitness for binding parS DNA” value was not above 0.2.

Turning to RSHP, the “one-hybrid fitness for binding parS DNA” value is not above 0.2.

In the case of RSHH, the “one-hybrid fitness for binding parS DNA” value is not above 0.2.

As to RAHS, the “one-hybrid fitness for binding parS DNA” value came to 0.985.

Consider RAHN, for which the “one-hybrid fitness for binding parS DNA” value is 0.481.

Regarding RSHS, the “one-hybrid fitness for binding parS DNA” value came out at 1.

Consider WEGR, for which the “one-hybrid fitness for binding parS DNA” value was not above 0.2.

Turning to ADSS, the “one-hybrid fitness for binding parS DNA” value was not above 0.2.

On to ALSE, for which the “one-hybrid fitness for binding parS DNA” value was not above 0.2.

KLGY: the “one-hybrid fitness for binding parS DNA” value is not above 0.2.

As for RVAS, the “one-hybrid fitness for binding parS DNA” value came out at 1.01.

With RVFD, the “one-hybrid fitness for binding parS DNA” value was not above 0.2.

Take RVFN: the “one-hybrid fitness for binding parS DNA” value is 0.399.

With RVAH, the “one-hybrid fitness for binding parS DNA” value came out at 0.225.

With RVFS, the “one-hybrid fitness for binding parS DNA” value was 1.03.

With RVAN, the “one-hybrid fitness for binding parS DNA” value turned out to be 0.452.

PPTK: the “one-hybrid fitness for binding parS DNA” value was not above 0.2.

Turning to IPLI, the “one-hybrid fitness for binding parS DNA” value is not above 0.2.

As for QGDC, the “one-hybrid fitness for binding parS DNA” value is not above 0.2.

With PYSF, the “one-hybrid fitness for binding parS DNA” value is not above 0.2.

For RCKW, the “one-hybrid fitness for binding parS DNA” value was 0.367.

In the case of RMKW, the “one-hybrid fitness for binding parS DNA” value came to 0.694.

Consider RMDW, for which the “one-hybrid fitness for binding parS DNA” value was not above 0.2.

Regarding RMRW, the “one-hybrid fitness for binding parS DNA” value amounted to 0.586.

On to RMYW, for which the “one-hybrid fitness for binding parS DNA” value came out at 0.216.

RMVW: the “one-hybrid fitness for binding parS DNA” value turned out to be 0.23.

In the case of MALS, the “one-hybrid fitness for binding parS DNA” value was not above 0.2.

IADM: the “one-hybrid fitness for binding parS DNA” value was not above 0.2.

As for HDPK, the “one-hybrid fitness for binding parS DNA” value was not above 0.2.

Take FDHR: the “one-hybrid fitness for binding parS DNA” value was not above 0.2.

TTAR: the “one-hybrid fitness for binding parS DNA” value is not above 0.2.

As to QWPT, the “one-hybrid fitness for binding parS DNA” value was not above 0.2.

In the case of QFYR, the “one-hybrid fitness for binding parS DNA” value is not above 0.2.

On to VGKG, for which the “one-hybrid fitness for binding parS DNA” value is not above 0.2.

In the case of NTRA, the “one-hybrid fitness for binding parS DNA” value is not above 0.2.

ATYA: the “one-hybrid fitness for binding parS DNA” value was not above 0.2.

Turning to RTYA, the “one-hybrid fitness for binding parS DNA” value turned out to be 0.606.

Take RTRA: the “one-hybrid fitness for binding parS DNA” value was 0.794.

Take DTRA: the “one-hybrid fitness for binding parS DNA” value is not above 0.2.

With DTYA, the “one-hybrid fitness for binding parS DNA” value is not above 0.2.

Consider NWKG, for which the “one-hybrid fitness for binding parS DNA” value is not above 0.2.

Turning to RVDE, the “one-hybrid fitness for binding parS DNA” value is not above 0.2.

In the case of TNYG, the “one-hybrid fitness for binding parS DNA” value is not above 0.2.

PHTE: the “one-hybrid fitness for binding parS DNA” value is not above 0.2.

As to MVER, the “one-hybrid fitness for binding parS DNA” value is not above 0.2.

Turning to GAIS, the “one-hybrid fitness for binding parS DNA” value was not above 0.2.

For the variant VHEV, the “one-hybrid fitness for binding parS DNA” value is not above 0.2.

Turning to RPRG, the “one-hybrid fitness for binding parS DNA” value was not above 0.2.

For RDYG, the “one-hybrid fitness for binding parS DNA” value is not above 0.2.

Consider RPYG, for which the “one-hybrid fitness for binding parS DNA” value is not above 0.2.

For the variant RSRG, the “one-hybrid fitness for binding parS DNA” value is 0.965.

As to RERG, the “one-hybrid fitness for binding parS DNA” value was found to be 0.388.

In the case of RCRG, the “one-hybrid fitness for binding parS DNA” value is 0.927.

On to RSRR, for which the “one-hybrid fitness for binding parS DNA” value is not above 0.2.

With RCYG, the “one-hybrid fitness for binding parS DNA” value is 1.04.

For the variant RDRG, the “one-hybrid fitness for binding parS DNA” value was not above 0.2.

As to EMQT, the “one-hybrid fitness for binding parS DNA” value was not above 0.2.

In the case of RTTM, the “one-hybrid fitness for binding parS DNA” value is 0.316.

With HGTT, the “one-hybrid fitness for binding parS DNA” value is not above 0.2.

With LGRI, the “one-hybrid fitness for binding parS DNA” value was not above 0.2.

In the case of DCMT, the “one-hybrid fitness for binding parS DNA” value was not above 0.2.

As for VQTR, the “one-hybrid fitness for binding parS DNA” value is not above 0.2.

Turning to RYYF, the “one-hybrid fitness for binding parS DNA” value is 0.22.

In the case of RYWT, the “one-hybrid fitness for binding parS DNA” value came to 0.787.

For RYGY, the “one-hybrid fitness for binding parS DNA” value is 0.42.

For the variant RYGK, the “one-hybrid fitness for binding parS DNA” value was not above 0.2.

In the case of RYWP, the “one-hybrid fitness for binding parS DNA” value was not above 0.2.

Regarding RYCT, the “one-hybrid fitness for binding parS DNA” value came to 0.852.

On to RYCQ, for which the “one-hybrid fitness for binding parS DNA” value is not above 0.2.

For the variant RYWD, the “one-hybrid fitness for binding parS DNA” value is not above 0.2.

With RYYK, the “one-hybrid fitness for binding parS DNA” value is not above 0.2.

Take RYYT: the “one-hybrid fitness for binding parS DNA” value came to 0.876.

RYCK: the “one-hybrid fitness for binding parS DNA” value was not above 0.2.

With RYGT, the “one-hybrid fitness for binding parS DNA” value is 0.853.

As for TIPF, the “one-hybrid fitness for binding parS DNA” value was not above 0.2.

GWDS: the “one-hybrid fitness for binding parS DNA” value is not above 0.2.

Take DNAI: the “one-hybrid fitness for binding parS DNA” value was not above 0.2.

For LTPR, the “one-hybrid fitness for binding parS DNA” value is not above 0.2.

Turning to DAHI, the “one-hybrid fitness for binding parS DNA” value is not above 0.2.

Regarding KFDS, the “one-hybrid fitness for binding parS DNA” value was not above 0.2.

With TQIL, the “one-hybrid fitness for binding parS DNA” value was not above 0.2.

Turning to VNDP, the “one-hybrid fitness for binding parS DNA” value is 0.246.

As to RYLT, the “one-hybrid fitness for binding parS DNA” value turned out to be 0.911.

Regarding RYNQ, the “one-hybrid fitness for binding parS DNA” value is not above 0.2.

For RYNT, the “one-hybrid fitness for binding parS DNA” value stood at 0.819.

Take RYSM: the “one-hybrid fitness for binding parS DNA” value amounted to 0.302.

For the variant RYRT, the “one-hybrid fitness for binding parS DNA” value was 0.737.

For RYST, the “one-hybrid fitness for binding parS DNA” value came to 0.862.

Consider RYLP, for which the “one-hybrid fitness for binding parS DNA” value was not above 0.2.

As for RYSQ, the “one-hybrid fitness for binding parS DNA” value was not above 0.2.

RYRQ: the “one-hybrid fitness for binding parS DNA” value was not above 0.2.

Turning to RYNE, the “one-hybrid fitness for binding parS DNA” value was not above 0.2.

With RYRF, the “one-hybrid fitness for binding parS DNA” value is not above 0.2.

Consider RYLN, for which the “one-hybrid fitness for binding parS DNA” value worked out at 0.396.

DRTC: the “one-hybrid fitness for binding parS DNA” value was not above 0.2.

Take SSMT: the “one-hybrid fitness for binding parS DNA” value is not above 0.2.

The values are drawn from a collection of fitness landscapes (doi:10.1016/j.celrep.2020.107928).
